Rows were chosen to be rich in hits. Some 2.8% of all compounds tested hit in one or more screens of this group.
POLI inh = inhibitors of human DNA polymerase iota | Q9UNA4 | Pol iota fluorescent replication assay, 10 min | Potency, µM (doses to about 115 µM), for the others: at the highest dose activity, negative = inhibition, most hits filed as inhibitors | 1% of 390,000 active | AID 588590; also: potency is read from the fitted curve at half-maximal effect
Target sequence (Q9UNA4 whole entry, looked up): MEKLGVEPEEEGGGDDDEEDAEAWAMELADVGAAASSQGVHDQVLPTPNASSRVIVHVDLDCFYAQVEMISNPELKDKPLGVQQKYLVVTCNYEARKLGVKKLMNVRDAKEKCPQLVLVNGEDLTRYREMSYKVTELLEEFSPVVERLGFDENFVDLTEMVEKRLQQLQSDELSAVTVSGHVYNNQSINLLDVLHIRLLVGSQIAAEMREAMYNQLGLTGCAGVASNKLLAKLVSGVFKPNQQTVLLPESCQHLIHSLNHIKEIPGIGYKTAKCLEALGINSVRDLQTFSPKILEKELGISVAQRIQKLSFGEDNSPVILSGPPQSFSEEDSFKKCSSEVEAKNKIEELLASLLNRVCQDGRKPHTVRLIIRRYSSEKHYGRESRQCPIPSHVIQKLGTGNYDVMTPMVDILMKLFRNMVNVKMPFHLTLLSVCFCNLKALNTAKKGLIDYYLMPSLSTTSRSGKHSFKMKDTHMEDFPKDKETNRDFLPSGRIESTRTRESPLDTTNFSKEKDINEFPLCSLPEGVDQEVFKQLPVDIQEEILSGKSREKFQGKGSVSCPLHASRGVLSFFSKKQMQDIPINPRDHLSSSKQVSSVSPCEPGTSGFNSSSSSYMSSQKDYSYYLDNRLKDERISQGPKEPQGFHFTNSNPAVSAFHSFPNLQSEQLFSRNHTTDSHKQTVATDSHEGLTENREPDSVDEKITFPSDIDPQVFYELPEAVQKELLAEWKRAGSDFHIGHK
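Pol iota at 10 nM preincubated 15 min with compounds at room temperature; reaction started with fluorescent substrate, 50 nM final. Fluorescence read kinetically at 0 and 10 min; buffer-only wells as negative control.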
Pol kappa inh = blocks human DNA polymerase kappa activity; 0.53% of 400,000 active; Q9UBT6; Potency, µM (titrated, usually from 107 µM), inactives show at the top dose activity, negative = inhibition, actives largely listed as inhibitors; purified Pol kappa, fluorescent DNA synthesis assay, 10 min; also: potency is read from the fitted curve at half-maximal effect; % is scaled to controls: 0 for no effect and ±100 for the full control effect
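10 nM Pol kappa preincubated 15 min at room temperature with compounds, then reaction started with substrate at 50 nM final. Fluorescence read kinetically at 0 and 10 min; buffer-only wells served as negative control.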
WRN helicase inh = WRN helicase (human) inhibition; Q14191; WRN helicase unwinding, fluorescent forked duplex, kinetic; Potency, µM (highest dose often 114 µM), without a hit: top-dose activity change, negative = inhibition, usual class: inhibitors; 0.46% of 360,000 active; AID 651768; also: potency is read from the fitted curve at half-maximal effect; % is scaled to controls: 0 for no effect and ±100 for the full control effect; nearly all actives have a fitted effect of over 55% in size
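Kinetic red-fluorescence monitoring (525/598 nm) tracks WRN helicase activity after 100 nM fluorophore-quencher forked duplex and 2 mM ATP are added to 20 nM enzyme pretreated 15 min at room temperature with compound.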
POLH inh = blocks human DNA polymerase eta activity; Q9Y253; recombinant Pol eta, fluorescent DNA replication assay; Potency, µM (doses to about 114 µM), for inactives: top-dose activity change, negative = inhibition, most hits filed as inhibitors; 1.2% of 390,000 active; AID 588591; also: potency is read from the fitted curve at half-maximal effect; % is scaled to controls: 0 for no effect and ±100 for the full control effect
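Fluorescent replication assay: 50 nM final substrate added after a 15 min room-temperature compound preincubation with 10 nM enzyme. Signal taken at 0 min and again at 10 min.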
PI5P4K alpha inh = PI5P4K alpha (human) kinase inhibition. P48426. PI5P4Kalpha enzyme, ADP-Glo luminescence, 60 min; stronger effect = lower value. max response, %. 1.2% of 330,000 active. AID 652105; active = max response of -50% or lower; inconclusive = between -30% and -50%; inactive = -30% or higher; also: value at the top dose of about 77 µM; % is scaled to controls: 0 for no effect and ±100 for the full control effect
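Human PI5P4Kalpha with substrate in 0.038 M HEPES pH 7.4, 0.28 mM EGTA, 0.1% CHAPS, 5% DMSO; reaction started with 5 microM ATP (final), 60 min at room temperature. ADP formed read by ADP-Glo luminescence.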
Pol beta inh = DNA polymerase beta (human) inhibition. P06746. Pol beta primer extension/strand displacement, fluorescence kinetic. Potency, µM (series often up to 114 µM), without a hit: top-dose activity change, negative = inhibition, actives largely listed as inhibitors. 1.3% of 340,000 active. AID 485314; also: potency is read from the fitted curve at half-maximal effect; % is scaled to controls: 0 for no effect and ±100 for the full control effect
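Pol beta (10 nM) and compounds were preincubated 15 min at room temperature, then 50 nM substrate (final) started primer extension/strand displacement. Reads were taken at 0 and 10 min; concentration-response data were fitted to a four-parameter Hill equation.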
An asterisk follows results filed as active; ! = a repeat was not active; [ ] = remark or other dose. Unless noted, calls follow the shape of the dose curve; as a rule, active = well fitted curve in the direction sought with a large enough effect; inconclusive = small, poorly fitted or top-dose-only effect, or another doubt; inactive = no such curve, though single readings can be large; an effect the other way counts as inactive or inconclusive.

`CC[C@]1(C(=O)OC)[C@H]2C(=O)N(Cc3ccccc3)C(=O)[C@H]2[C@H]2CN=C(SCC(=O)c3ccccc3)N21` gave POLI inh 11%, Pol kappa inh 13%, WRN helicase inh -2%, POLH inh -13% and PI5P4K alpha inh -19.
`Cc1ccc2nc(Cl)c(C3CC(c4ccco4)=NN3C(=O)CCCC(=O)O)cc2c1` (stereo unspecified) gave POLI inh 16µM*, Pol kappa inh 35µM*, WRN helicase inh -20%, POLH inh inconclusive, PI5P4K alpha inh 2 and Pol beta inh -4%.
Nc1cc([N+](=O)[O-])ccc1Nc1ccc(O)cc1 was read as POLI inh -27%, Pol kappa inh -12%, WRN helicase inh -11%, POLH inh -11%, PI5P4K alpha inh -57* and Pol beta inh 22%.
COc1ccc(Cc2c(O)nc(SC)n(C(C)=O)c2=O)cc1 was read as POLI inh -4%, Pol kappa inh -1%, WRN helicase inh -13%, POLH inh -4%, PI5P4K alpha inh -75* and Pol beta inh -3%.
For CCCCC(CC)CO (stereo unspecified) the results were POLI inh inconclusive, Pol kappa inh -14%, WRN helicase inh 0%, POLH inh -3% and PI5P4K alpha inh 1.
For S=c1[nH]nc(-c2ccccc2)n1/N=C/C=C/c1ccco1 the results were POLI inh 52%, Pol kappa inh -17%, WRN helicase inh -1%, POLH inh -19%, PI5P4K alpha inh -15 and Pol beta inh 45µM*.
For N#C/C(=C\c1ccc[nH]1)C(=O)Nc1ccccc1[N+](=O)[O-] the results were POLI inh 71µM*, Pol kappa inh inconclusive, WRN helicase inh -15%, POLH inh inconclusive, PI5P4K alpha inh -65* and Pol beta inh -5%.
`Clc1ccc(/C=C/c2ccnc3ccccc23)c(Cl)c1` gave POLI inh 38% and Pol kappa inh 5%.
O=C(Oc1ccc([N+](=O)[O-])cc1)C1CC(=O)N(c2ccc3c(c2)OCCO3)C1 (stereo unspecified) was read as POLI inh 79µM*, Pol kappa inh -42%, WRN helicase inh -19%[11.6 µM], POLH inh inconclusive and PI5P4K alpha inh 2.
`COCOc1ccc(-c2cc(=O)c3c(OCOC)cc(OCOC)cc3o2)cc1` gave POLI inh 28%, Pol kappa inh 6%, WRN helicase inh 2%, POLH inh -24% and PI5P4K alpha inh 0.
Screening CCN(C(=O)COC(=O)c1cc2c(s1)CCC(C)C2)c1c(N)n(Cc2ccccc2)c(=O)[nH]c1=O (stereo unspecified) returned POLI inh inconclusive, Pol kappa inh -7%, WRN helicase inh -3%[11.6 µM], POLH inh inconclusive and PI5P4K alpha inh -7.
`Cc1cccc(NC(=O)c2csnn2)n1` gave POLI inh 21%, Pol kappa inh 3%, WRN helicase inh -4%, POLH inh -23%, PI5P4K alpha inh 1 and Pol beta inh 1%.
Screening COc1cccc(C(C)=C2SC(=S)NC2=O)c1 returned POLI inh -13%, Pol kappa inh -17%, WRN helicase inh -17%, POLH inh -7% and PI5P4K alpha inh -71*.
`O=C(O)c1c(-n2cccc2)sc2c1CCCC2` gave POLI inh 95%, Pol kappa inh -12%, WRN helicase inh 2%, POLH inh -4%, PI5P4K alpha inh 0 and Pol beta inh 6%.
`Cc1ccc2nc(Cn3cc(C(F)(F)F)ccc3=O)cc(=O)n2c1` gave POLI inh 63%, Pol kappa inh -17%, WRN helicase inh 2%[57.1 µM], POLH inh -11%, PI5P4K alpha inh 3 and Pol beta inh 0%.
COc1ccccc1-c1cc(C(=O)Nc2c(C)nn(Cc3ccc(Cl)cc3)c2C)no1 was read as POLI inh 6%, Pol kappa inh -4%, POLH inh -16% and Pol beta inh 3%.
For CCOC(=O)C1=C(O)/C(=C\c2ccc(CNS(=O)(=O)c3ccc(Br)cc3)o2)N=C1C the results were POLI inh 16µM*, Pol kappa inh 50µM*, WRN helicase inh 45µM*, POLH inh 22µM*, PI5P4K alpha inh -58* and Pol beta inh -24%.
`Cc1ccc(C(=O)Nc2nc3nc(-c4ccccc4)cc(=O)n3[nH]2)cc1` gave POLI inh -2%, Pol kappa inh 7%, WRN helicase inh -16%[11.6 µM], POLH inh 79µM*, PI5P4K alpha inh -12 and Pol beta inh 12%.
`COc1cc2c(Cc3ccccc3)cncc2cc1O` gave POLI inh 19%, Pol kappa inh 89µM*, WRN helicase inh -1%[11.6 µM], POLH inh 0% and PI5P4K alpha inh 2.
CCOC(=O)c1cnn(-c2ccc(C(=O)Nc3cccc(C(C)=O)c3)cc2)c1N was read as POLI inh 38%, Pol kappa inh 1%[60.1 µM], POLH inh 6% and Pol beta inh -18%.
For Nc1ccc(O)c(C(=O)O)c1 the results were Pol kappa inh 1.1µM*.
For CCN1C(=O)c2cccc3c(S(=O)(=O)NCc4cccnc4)ccc1c23 the results were POLI inh 13%, Pol kappa inh -2%, WRN helicase inh -18%[57.1 µM], POLH inh -12%, PI5P4K alpha inh 0 and Pol beta inh 28%.
For NN1C(=O)/C(=C2/Sc3ccccc3N2CCCS(=O)(=O)O)SC1=S the results were POLI inh inconclusive, Pol kappa inh -35%, WRN helicase inh -20%, POLH inh 50µM*, PI5P4K alpha inh inconclusive and Pol beta inh 22µM*.
`CCOc1ccc(NC(=O)NCCCn2c(C)nc3cc(C)c(C)cc32)cc1` gave POLI inh -7%, Pol kappa inh -6%, WRN helicase inh -16%, POLH inh -1% and Pol beta inh -1%.
Screening CCOC(=O)c1c(S(=O)(=O)NCC(=O)N(C)c2ccc(C)cc2)c(C)n(C)c1C returned POLI inh -5%, Pol kappa inh -14%[60.1 µM], POLH inh 45µM* and Pol beta inh 7%.
Screening CCCCNC(=O)c1ccc2c(c1)NC(=O)C(CS(=O)(=O)Cc1cccc(C)c1)N2 (stereo unspecified) returned POLI inh 8%, Pol kappa inh -4%, POLH inh inconclusive and Pol beta inh 28µM*.
For c1cc(SSc2ccncc2)ccn1 the results were POLI inh inconclusive, Pol kappa inh -5%, WRN helicase inh -2%, POLH inh -3%, PI5P4K alpha inh -70* and Pol beta inh 2%.
